Laboratory results taken from PubChem BioAssay (Tox21).
Values without a mark were called inactive. Inconclusive results are not listed. Activity calls are given as the source filed them. Calls come from the whole dose curve.

Target: Acetylcholinesterase (Homo sapiens) (UniProt P22303)
Assay: Acetylcholinesterase (AChE) small molecule antagonists: colormetric cell-based qHTS assay (AID 1347395); note: nearly all actives have a fitted effect of over 30% in size
Conditions: SH-SY5Y cells AChE activity, colorimetric (Ellman); series mostly up to 115 µM; activity, negative = inhibition: at the top concentration
How it was run: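 After overnight attachment at 37 C, SH-SY5Y cells get 30 min compound exposure; detection cocktail (acetylthiocholine, DTNB) then incubates 90 min at 37 C, and absorbance reflects AChE-generated thiocholine.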
% is set by controls: 0 for no effect and ±100 for the full control effect; potency is the fitted concentration of half-maximal effect.

Acetylcholinesterase (Homo sapiens), sequence (P22303 whole entry, looked up): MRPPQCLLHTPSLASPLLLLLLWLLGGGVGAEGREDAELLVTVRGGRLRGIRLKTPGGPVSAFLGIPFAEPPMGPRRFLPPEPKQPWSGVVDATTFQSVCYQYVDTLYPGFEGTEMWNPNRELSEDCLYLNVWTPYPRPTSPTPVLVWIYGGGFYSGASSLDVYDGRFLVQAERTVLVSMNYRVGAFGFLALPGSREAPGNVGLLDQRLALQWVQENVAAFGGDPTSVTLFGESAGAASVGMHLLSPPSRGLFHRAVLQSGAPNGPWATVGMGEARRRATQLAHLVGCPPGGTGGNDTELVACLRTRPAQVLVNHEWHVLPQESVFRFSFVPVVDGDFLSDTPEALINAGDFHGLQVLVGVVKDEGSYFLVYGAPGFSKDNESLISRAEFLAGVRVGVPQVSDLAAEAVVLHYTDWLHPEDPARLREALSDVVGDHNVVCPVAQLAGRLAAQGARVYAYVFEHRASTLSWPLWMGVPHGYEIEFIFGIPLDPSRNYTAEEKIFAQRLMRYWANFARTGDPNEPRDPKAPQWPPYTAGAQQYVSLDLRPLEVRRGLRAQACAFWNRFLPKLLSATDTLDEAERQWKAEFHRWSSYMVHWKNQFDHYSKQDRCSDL

| SMILES | activity, negative = inhibition | Potency |
| --- | --- | --- |
| CCCCCCCCCCCC(=O)OCC(C)OC(=O)CCCCC(=O)O (stereo not drawn) | -0.279% [at 52.9 µM] |  |
| c1ccc2sc(SN3CCOCC3)nc2c1 | 0.462% [at 52.9 µM] |  |
| O=C(O)CCSSCCC(=O)O | 0.204% |  |
| Nc1nc(N)c2nc(-c3ccccc3)c(N)nc2n1 |  | inactive |
| CC(C)Nc1cccnc1N1CCN(C(=O)c2cc3cc(NS(C)(=O)=O)ccc3[nH]2)CC1 | -0.936% [at 52.9 µM] |  |
| CC1CCC(CO)CC1 (stereo not drawn) | -3.27% |  |
| CCN(Cc1cccnc1)C(=O)c1cccc(Cl)c1[C@]1(C)C(=O)N(Cc2ccc(OC)cc2OC)c2ccc(Cl)cc21 | 3.66% |  |
| C[C@H]1C[C@H]2[C@@H]3CCC4=CC(=O)C=C[C@]4(C)[C@@]3(Cl)[C@@H](O)C[C@]2(C)[C@@]1(O)C(=O)CO | -0.209% [at 52.9 µM] |  |
| CN1CCN(C2=Nc3cc(F)ccc3Cc3ccccc32)CC1 | -0.377% [at 52.9 µM] |  |
| C1CCCNCCC1 | 3.65% |  |
| O=C1c2ccccc2CCc2ccccc21 |  | inactive |
| c1ccc(-c2ccccn2)nc1 | -3.75% |  |
| CC(=O)Oc1c(C)c(C)c2c(c1C)CC[C@@](C)(CCC[C@H](C)CCC[C@H](C)CCCC(C)C)O2 |  | inactive |
| CCCCOCCOC(=O)c1ccccc1C(=O)OCCOCCCC |  | inactive |
| C=C(C)C(=O)OCc1ccccc1 | 2.31% |  |
| O=C(/C=C/c1ccccc1)OCc1ccccc1 |  | inactive |
| CCOCCOCCOCCO |  | inactive |
| CCCCCCCCCCCC(=O)Cl | -5.02% |  |
| O=C(NO)c1ccccc1 | 4.12% |  |
| O=C[C@@H](O)[C@H](O)[C@H](O)CO | 3.68% |  |

| SMILES | activity, negative = inhibition | Potency |
| --- | --- | --- |
| COC(=O)c1c(C)cc(O)c(C)c1O | -2.33% |  |
| O=S(=O)(Cl)c1c(Cl)cccc1Cl | -0.479% |  |
| CC(=O)OC(C(=O)c1ccccc1)c1ccccc1 (stereo not drawn) | -1.76% |  |
| CC(=O)CC(=O)Nc1ccc(C)cc1C | 0.21% |  |
| CC(C)(C)c1nnc(NS(=O)(=O)c2ccccc2)s1 | 0.614% [at 52.9 µM] |  |
| CCCC(C)=O |  | inactive |
| Cc1c(F)cc2c(=O)c(C(=O)O)cn3c2c1CCC3C (stereo not drawn) | 1.32% [at 52.9 µM] |  |
| COc1ccc(-n2nc(CCC(=O)N(C)O)cc2-c2ccc(Cl)cc2)cc1 | 2.17% [at 52.9 µM] |  |
| CCC(=O)O[C@]1(C(=O)SCF)[C@H](C)C[C@H]2[C@@H]3C[C@H](F)C4=CC(=O)C=C[C@]4(C)[C@@]3(F)[C@@H](O)C[C@@]21C | 2.11% [at 52.9 µM] |  |
| O=P(O)(OCc1ccccc1)OCc1ccccc1 | 0.472% |  |
| O[C@@H](COc1cccc2ncccc12)CN1CCN(C2c3ccccc3[C@@H]3[C@H](c4ccccc42)C3(F)F)CC1 (stereo partly drawn) | -1.01% [at 52.9 µM] |  |
| O=C(Oc1ccccc1C(=O)O)c1ccccc1O | 1.66% [at 52.9 µM] |  |
| CCCCOCC(C)OCC(C)O (stereo not drawn) | -1.23% |  |
| CCCCOCCOC(=O)COc1cc(Cl)c(Cl)cc1Cl | -2.19% |  |
| CCOC(=O)COc1ccc2c(C)c(CCN(CC)CC)c(=O)oc2c1Cl |  | 13.8 µM (active) |
| CCn1cc(C(=O)O)c(=O)c2cc(F)c(N3CCNCC3)nc21 | 0.0174% [at 52.9 µM] |  |
| C=C(C)C(N)=O |  | inactive |
| CNC[C@H](O)[C@@H](O)[C@H](O)[C@H](O)CO |  | inactive |
| S=C([S-])NCCNC(=S)[S-].S=C([S-])NCCNC(=S)[S-].[Mn+2].[Zn+2] |  | 30.9 µM (active) |

Target: Acetylcholinesterase (Homo sapiens) (UniProt P22303)
Assay: Acetylcholinesterase (AChE) small molecule antagonists: enzyme-based qHTS assay (AID 1347397); note: nearly all actives have a fitted effect of over 55% in size
Conditions: Potency: AChE enzyme activity inhibition; outcome: AChE enzyme activity inhibition; series mostly up to 115 µM; activity change, negative = inhibition: at the top concentration
How it was run: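 Tox21 library chemicals are tested in qHTS format against recombinant human AChE. The enzyme, dispensed at 50 mU/mL, sits with compound for 30 min at room temperature. A DTNB–acetylthiocholine cocktail follows, and colour is read after 10 min.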

| SMILES | activity change, negative = inhibition | Potency |
| --- | --- | --- |
| CCCCCCCCCCCC(=O)OCC(C)OC(=O)CCCCC(=O)O (stereo not drawn) | 0.132% [at 53 µM] |  |
| c1ccc2sc(SN3CCOCC3)nc2c1 | 3.3% [at 53 µM] |  |
| O=C(O)CCSSCCC(=O)O | 0.545% |  |
| Nc1nc(N)c2nc(-c3ccccc3)c(N)nc2n1 |  | inactive |
| CC(C)Nc1cccnc1N1CCN(C(=O)c2cc3cc(NS(C)(=O)=O)ccc3[nH]2)CC1 | -0.27% [at 53 µM] |  |
| CC1CCC(CO)CC1 (stereo not drawn) | 3.6% |  |
| CCN(Cc1cccnc1)C(=O)c1cccc(Cl)c1[C@]1(C)C(=O)N(Cc2ccc(OC)cc2OC)c2ccc(Cl)cc21 | 3.34% |  |
| C[C@H]1C[C@H]2[C@@H]3CCC4=CC(=O)C=C[C@]4(C)[C@@]3(Cl)[C@@H](O)C[C@]2(C)[C@@]1(O)C(=O)CO | -8.03% [at 53 µM] |  |
| CN1CCN(C2=Nc3cc(F)ccc3Cc3ccccc32)CC1 | -0.135% [at 53 µM] |  |
| C1CCCNCCC1 | 2.98% |  |
| O=C1c2ccccc2CCc2ccccc21 |  | inactive |
| c1ccc(-c2ccccn2)nc1 | 0.71% |  |
| CC(=O)Oc1c(C)c(C)c2c(c1C)CC[C@@](C)(CCC[C@H](C)CCC[C@H](C)CCCC(C)C)O2 |  | inactive |
| CCCCOCCOC(=O)c1ccccc1C(=O)OCCOCCCC |  | inactive |
| C=C(C)C(=O)OCc1ccccc1 | -0.0349% |  |
| O=C(/C=C/c1ccccc1)OCc1ccccc1 |  | inactive |
| CCOCCOCCOCCO |  | inactive |
| CCCCCCCCCCCC(=O)Cl | -1.19% |  |
| O=C(NO)c1ccccc1 | -0.995% |  |
| O=C[C@@H](O)[C@H](O)[C@H](O)CO | 1.5% |  |

| SMILES | activity change, negative = inhibition | Potency |
| --- | --- | --- |
| COC(=O)c1c(C)cc(O)c(C)c1O | 0.233% |  |
| O=S(=O)(Cl)c1c(Cl)cccc1Cl | 3.92% |  |
| CC(=O)OC(C(=O)c1ccccc1)c1ccccc1 (stereo not drawn) | 0.279% |  |
| CC(=O)CC(=O)Nc1ccc(C)cc1C | -0.333% |  |
| CC(C)(C)c1nnc(NS(=O)(=O)c2ccccc2)s1 | 1.8% [at 53 µM] |  |
| CCCC(C)=O |  | inactive |
| Cc1c(F)cc2c(=O)c(C(=O)O)cn3c2c1CCC3C (stereo not drawn) | 0.865% [at 53 µM] |  |
| COc1ccc(-n2nc(CCC(=O)N(C)O)cc2-c2ccc(Cl)cc2)cc1 | 1.36% [at 53 µM] |  |
| CCC(=O)O[C@]1(C(=O)SCF)[C@H](C)C[C@H]2[C@@H]3C[C@H](F)C4=CC(=O)C=C[C@]4(C)[C@@]3(F)[C@@H](O)C[C@@]21C | -0.837% [at 53 µM] |  |
| O=P(O)(OCc1ccccc1)OCc1ccccc1 | 0.818% |  |
| O[C@@H](COc1cccc2ncccc12)CN1CCN(C2c3ccccc3[C@@H]3[C@H](c4ccccc42)C3(F)F)CC1 (stereo partly drawn) | 1.02% [at 53 µM] |  |
| O=C(Oc1ccccc1C(=O)O)c1ccccc1O | 0.103% [at 53 µM] |  |
| CCCCOCC(C)OCC(C)O (stereo not drawn) |  | 57.8 µM (active) |
| CCCCOCCOC(=O)COc1cc(Cl)c(Cl)cc1Cl | -0.122% |  |
| CCOC(=O)COc1ccc2c(C)c(CCN(CC)CC)c(=O)oc2c1Cl |  | 15.5 µM (active) |
| CCn1cc(C(=O)O)c(=O)c2cc(F)c(N3CCNCC3)nc21 | 0.428% [at 53 µM] |  |
| C=C(C)C(N)=O |  | inactive |
| CNC[C@H](O)[C@@H](O)[C@H](O)[C@H](O)CO |  | inactive |
| S=C([S-])NCCNC(=S)[S-].S=C([S-])NCCNC(=S)[S-].[Mn+2].[Zn+2] | -21.1% [at 53 µM] |  |
